Results from PubChem BioAssay (NCI).
The panel holds about 79,000 compounds, 15% with a hit somewhere; the sample as a whole holds those more often. The source made the active and inactive calls. Rule as the data show it: active = growth inhibition above about 70%; inactive = the rest.

Test: NCI Yeast Anticancer Drug Screen. Data for the cln2 rad14 strain (AID 165);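 also: 0% = growth equal to vehicle treated cultures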
Conditions: S. cerevisiae cln2 rad14 strain, at 50.0 µM (retest, dose inferred, filed as 5.0), active compounds read high
Summary of the method: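 Strain: cln2 rad14 yeast, altered in cell cycle control and DNA damage repair. Read-out: growth inhibition vs vehicle.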

Structure (SMILES)	growth inhibition
O=C1C(=O)C(CCCO)(CCCO)CCCCCCCCC1(CCCO)CCCO	19% (inactive)
CC(C)(C)C(=O)CC(=O)C(F)(F)C(F)(F)C(F)(F)F.CC(C)(C)C(=O)CC(=O)C(F)(F)C(F)(F)C(F)(F)F.CC(C)(C)C(=O)CC(=O)C(F)(F)C(F)(F)C(F)(F)F.[Er]	38% (inactive)
CCCCC(CC)COC(=O)c1cc2ccccc2oc1=O (stereo not given)	4% (inactive)
Nc1ccc(-c2nc3ccccc3s2)cc1I	68% (inactive)
CN1CCC(CCC(=O)OC(C)(C)C)(CN2c3ccccc3Sc3ccccc32)C1 (stereo not given)	97% (active)
COc1cc(C(=O)C=[N+]=[N-])c([N+](=O)[O-])c(OC)c1OC	51% (inactive)
COc1ccc(-n2cc(-c3ccc(Cl)cc3)c3c(N)ncnc32)cc1	25% (inactive)
COc1ccccc1/C=C1\SC(=S)N(/C=C2\C(=O)Oc3ccccc3C2=O)C1=O	17% (inactive)
F[Si](c1ccccc1)(c1ccccc1)c1ccccc1	82% (active)
Cc1c2ccnc(-c3ccc(F)cc3)c2cc2c1[nH]c1ccccc12	17% (inactive)
CCN(CC)CCNc1c(OC)cc(C)c2sc3ccccc3c(=O)c12	39% (inactive)
O=c1cccc(C2CCc3cc(O)ccc3C2)[nH]1 (stereo not given)	-18% (inactive)
O/N=C1\c2ccccc2-c2ccc(Cl)cc21	27% (inactive)
CCCCN(CCCC)CC(O)c1cc(-c2ccc(Cl)cc2)nc2c(Cl)cccc12 (stereo not given)	-13% (inactive)
CN(C)c1ccc(-c2c(C#N)c(S)n(NS(=O)(=O)c3ccccc3)c(=O)c2C#N)cc1	69% (inactive)
Clc1ccc2ns[s+]c2c1	49% (inactive)
COc1ccc2c(c1)CC/C(=C\c1ccc(OCCN(C)C)cc1)C2=O	-3% (inactive)
CCCCOC(=O)c1cnc[nH]c1=O	3% (inactive)
COC(=O)c1c(C)cccc1C1CN=NC12Cc1ccc(C)c(C)c1C2=O (stereo not given)	44% (inactive)
CC1CCN(CCOC(=O)C(c2ccccc2)C2C=CCCC2)C1 (stereo not given)	37% (inactive)

Structure (SMILES)	growth inhibition
CNCC(OB(c1ccccc1)c1ccccc1)c1ccccc1 (stereo not given)	99% (active)
O=C1CCC(Cc2ccc(C(F)(F)F)cc2)C(=O)N1 (stereo not given)	5% (inactive)
CC(C)(Br)C(Br)C(=O)C(Br)C(C)(C)Br (stereo not given)	15% (inactive)
CCCCCCCCN(CCCCCCCC)CC(O)c1cc2c(c3ccccc13)CCCC2 (stereo not given)	94% (active)
Brc1ccc(CCNCCN2CCCCC2)cc1	61% (inactive)
CC(C)=NNc1ncnc2nc[nH]c12	-3% (inactive)
CC1=C/C(=C\c2ccc([N+](=O)[O-])o2)C(=O)O1	99% (active)
CCOC(=O)C(=O)Nc1nc2c(s1)C(=O)c1ccccc1C2=O	89% (active)
CC1CC2(C)ON=C(c3ccccc3)N2c2ccccc2S1 (stereo not given)	97% (active)
N#CC(CC(Br)CBr)(c1ccccc1)c1ccccc1 (stereo not given)	-2% (inactive)
Oc1ccc(-c2ccccc2)cc1Cl	98% (active)
C=CCSc1nc2ccccc2c(=O)n1Cc1ccco1	26% (inactive)
CCOC(=O)c1ccc(O)c(OC)c1	5% (inactive)
O=C(COc1ccc2ccccc2c1)NC1c2ccccc2Oc2ccccc21	94% (active)
O=S(=O)(c1ccccc1)n1cc(C[P+](c2ccccc2)(c2ccccc2)c2ccccc2)c2ccccc21	99% (active)
CC/C(=N\O)c1ccc2cc(Br)c3ccccc3c2c1	84% (active)
CCOC(=O)C(C)(C)Oc1ccc2c(=O)cc(-c3ccccc3)oc2c1	96% (active)
CC(O)c1c2ccccc2cc2ccccc12 (stereo not given)	50% (inactive)
CC(=O)OC1CCC2(C)C(CCC3C4=CCC(C5COC(=O)C5)C4(C)CCC32)C1 (stereo not given)	89% (active)
NC(C(=O)O)C1=CCCCCC1 (stereo not given)	54% (inactive)

Same assay, conditions: S. cerevisiae cln2 rad14 strain, at 50.0 µM, active compounds read high

Structure (SMILES)	growth inhibition
O=C1C(=O)C(CCCO)(CCCO)CCCCCCCCC1(CCCO)CCCO	63.8% (inactive)
CC(C)(C)C(=O)CC(=O)C(F)(F)C(F)(F)C(F)(F)F.CC(C)(C)C(=O)CC(=O)C(F)(F)C(F)(F)C(F)(F)F.CC(C)(C)C(=O)CC(=O)C(F)(F)C(F)(F)C(F)(F)F.[Er]	88.8% (active)
CCCCC(CC)COC(=O)c1cc2ccccc2oc1=O (stereo not given)	49.5% (inactive)
Nc1ccc(-c2nc3ccccc3s2)cc1I	86.2% (active)
CN1CCC(CCC(=O)OC(C)(C)C)(CN2c3ccccc3Sc3ccccc32)C1 (stereo not given)	96.7% (active)
COc1cc(C(=O)C=[N+]=[N-])c([N+](=O)[O-])c(OC)c1OC	41.9% (inactive)
COc1ccc(-n2cc(-c3ccc(Cl)cc3)c3c(N)ncnc32)cc1	87.1% (active)
COc1ccccc1/C=C1\SC(=S)N(/C=C2\C(=O)Oc3ccccc3C2=O)C1=O	58.9% (inactive)
F[Si](c1ccccc1)(c1ccccc1)c1ccccc1	41.6% (inactive)
Cc1c2ccnc(-c3ccc(F)cc3)c2cc2c1[nH]c1ccccc12	-35.9% (inactive)
CCN(CC)CCNc1c(OC)cc(C)c2sc3ccccc3c(=O)c12	33.1% (inactive)
O=c1cccc(C2CCc3cc(O)ccc3C2)[nH]1 (stereo not given)	22.6% (inactive)
O/N=C1\c2ccccc2-c2ccc(Cl)cc21	41.4% (inactive)
CCCCN(CCCC)CC(O)c1cc(-c2ccc(Cl)cc2)nc2c(Cl)cccc12 (stereo not given)	98.5% (active)
CN(C)c1ccc(-c2c(C#N)c(S)n(NS(=O)(=O)c3ccccc3)c(=O)c2C#N)cc1	31.8% (inactive)
Clc1ccc2ns[s+]c2c1	47.8% (inactive)
COc1ccc2c(c1)CC/C(=C\c1ccc(OCCN(C)C)cc1)C2=O	15.4% (inactive)
CCCCOC(=O)c1cnc[nH]c1=O	10.4% (inactive)
COC(=O)c1c(C)cccc1C1CN=NC12Cc1ccc(C)c(C)c1C2=O (stereo not given)	54.1% (inactive)
CC1CCN(CCOC(=O)C(c2ccccc2)C2C=CCCC2)C1 (stereo not given)	41.8% (inactive)

Structure (SMILES)	growth inhibition
CNCC(OB(c1ccccc1)c1ccccc1)c1ccccc1 (stereo not given)	-26.6% (inactive)
O=C1CCC(Cc2ccc(C(F)(F)F)cc2)C(=O)N1 (stereo not given)	-42.7% (inactive)
CC(C)(Br)C(Br)C(=O)C(Br)C(C)(C)Br (stereo not given)	-7.9% (inactive)
CCCCCCCCN(CCCCCCCC)CC(O)c1cc2c(c3ccccc13)CCCC2 (stereo not given)	99.2% (active)
Brc1ccc(CCNCCN2CCCCC2)cc1	37.6% (inactive)
CC(C)=NNc1ncnc2nc[nH]c12	25.6% (inactive)
CC1=C/C(=C\c2ccc([N+](=O)[O-])o2)C(=O)O1	99.3% (active)
CCOC(=O)C(=O)Nc1nc2c(s1)C(=O)c1ccccc1C2=O	90% (active)
CC1CC2(C)ON=C(c3ccccc3)N2c2ccccc2S1 (stereo not given)	87% (active)
N#CC(CC(Br)CBr)(c1ccccc1)c1ccccc1 (stereo not given)	36.2% (inactive)
Oc1ccc(-c2ccccc2)cc1Cl	97.5% (active)
C=CCSc1nc2ccccc2c(=O)n1Cc1ccco1	-54.2% (inactive)
CCOC(=O)c1ccc(O)c(OC)c1	-13.8% (inactive)
O=C(COc1ccc2ccccc2c1)NC1c2ccccc2Oc2ccccc21	12% (inactive)
O=S(=O)(c1ccccc1)n1cc(C[P+](c2ccccc2)(c2ccccc2)c2ccccc2)c2ccccc21	98.1% (active)
CC/C(=N\O)c1ccc2cc(Br)c3ccccc3c2c1	96.8% (active)
CCOC(=O)C(C)(C)Oc1ccc2c(=O)cc(-c3ccccc3)oc2c1	92.5% (active)
CC(O)c1c2ccccc2cc2ccccc12 (stereo not given)	16.8% (inactive)
CC(=O)OC1CCC2(C)C(CCC3C4=CCC(C5COC(=O)C5)C4(C)CCC32)C1 (stereo not given)	63.1% (inactive)
NC(C(=O)O)C1=CCCCCC1 (stereo not given)	-6.65% (inactive)
